We go through 59 compounds from PubChem BioAssay (Tox21).

Results filed as inconclusive are left out. A call without a number means that no potency is given here. Active and inactive are the calls of the source. Calls follow the shape of the dose curve; as a rule, active = well fitted cell-killing curve with a large enough effect in the repeat runs; inconclusive = weak or mixed curves, or effect the other way; inactive = flat fitted curve, though single readings scatter.

Test [1] is described as follows: cAMP Responsive Elements (CRE) small molecule antagonists, cell-based qHTS assay: qHTS cell viability counter screen (AID 2060913). Also: nearly all actives have a fitted effect of over 40% in size. In short, it runs like this:
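CRE-bla HEK293T cells were seeded in assay medium with 10% dialyzed FBS, incubated 18 hrs at 37 C, then exposed to compounds plus 0.25 uM final NKH477 for 3 hrs. Viability was read by CellTiter-Glo luminescence after 30 min, in the same wells.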

Test [2] in a line: cAMP Responsive Elements (CRE) small molecule agonists, cell-based qHTS assay: qHTS cell viability counter screen (AID 2060914). Also: nearly all actives have a fitted effect of over 50% in size. In short, it runs like this:
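Cytotoxicity was measured as ATP luminescence (CellTiter-Glo, 30 min at room temperature) in the same wells as the CRE-bla FRET read-out. HEK293T CRE-bla cells had 3 h compound exposure at 37C/5% CO2.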
Potency is read from the fitted curve at half-maximal effect.

With `O=C1CN=C(c2ccccc2)c2cc(Cl)ccc2N1CC1CC1`, the Potency result in test [1] and in test [2] was “inactive” each time.
As to `Cc1ccc(OP(=O)(Oc2ccccc2)Oc2ccccc2)cc1`, the Potency entry in test [1] and in test [2] was “inactive” in each case.
For the compound `N#C/C=C/c1ccccc1`, the Potency result in test [1] and in test [2] was “inactive” each time.
As to `CS/C(C)=N/OC(=O)N(C)SN(C)C(=O)O/N=C(\C)SC`, the Potency result in test [1] and in test [2] was “inactive” in each case.
Consider `Nc1cccnc1`, for which the Potency result in test [1] and in test [2] was “inactive” in each case.
As for `CC(C)CCCCCOC(=O)c1ccccc1C(=O)OCCCCCC(C)C`, the Potency result in test [1] and in test [2] was “inactive” throughout.
As for `CC1CN1` (stereo not drawn), the Potency entry in test [1] and in test [2] was “inactive” throughout.
Take `C[C@H]1CCCC(=O)CCC/C=C/c2cc(O)cc(O)c2C(=O)O1`: the Potency result in test [1] and in test [2] was “inactive” in each case.
Consider `CC(=O)OC1(c2ccccc2)CCN(CCc2ccccc2)CC1`, for which the Potency result in test [1] and in test [2] was “inactive” in each case.
In the case of `CCOC(=O)CC(SP(=S)(OC)OC)C(=O)OCC` (stereo not drawn), the Potency entry in test [1] and in test [2] was “inactive” throughout.
For the compound `CCCN`, the Potency entry in test [1] and in test [2] was “inactive” in each case.
In the case of `O=[N+]([O-])c1ccc(Cl)cc1`, the Potency entry in test [1] and in test [2] was “inactive” in each case.
Regarding `O=c1ccc(=O)[nH][nH]1`, the Potency entry in test [1] and in test [2] was “inactive” each time.
`Nc1nc(=S)[nH][nH]1`: the Potency result in test [1] and in test [2] was “inactive” in each case.
On to `C=C1CC[C@@]2(O)[C@H]3Cc4ccc(O)c5c4[C@@]2(CCN3CC2CC2)[C@H]1O5`, for which the Potency result in test [1] and in test [2] was “inactive” each time.
Take `CSCCCN=C=S`: the Potency entry in test [1] and in test [2] was “inactive” each time.
With `O=[Se]=O`, the results for the Potency in test [1] and in test [2] were 30.4 µM (active) and 17.1 µM (active), respectively.
The like results for `N=C(N)[Se]` were, in that order, “inactive” and “inactive”.
The like results for `Cc1cnc2c(C(=O)O)c(Cl)ccc2c1` were, in that order, “inactive” and “inactive”.
For the compound `COP(=O)(OC)SCn1c(=O)oc2cc(Cl)cnc21`, the Potency entry in test [1] and in test [2] was “inactive” in each case.
In the case of `CC(C(O)c1ccccc1)N(C)C/C=C/c1ccccc1` (stereo not drawn), the Potency result in test [1] and in test [2] was “inactive” throughout.
As to `c1ccc2c(c1)sc1ccccc12`, the Potency entry in test [1] and in test [2] was “inactive” each time.
On to `Cc1cc(-c2cc(C)c(N)c(C)c2)cc(C)c1N`, for which the Potency entry in test [1] and in test [2] was “inactive” in each case.
Turning to `CC[N+](=O)[O-]`, the Potency entry in test [1] and in test [2] was “inactive” each time.
Take `CCC#N`: the Potency result in test [1] and in test [2] was “inactive” each time.
With `O=[N+]([O-])c1ccc(Nc2ccccc2)cc1`, the Potency entry in test [1] and in test [2] was “inactive” in each case.
Regarding `CCOP(=O)(O)C(N)=O`, the Potency entry in test [1] and in test [2] was “inactive” each time.
For the compound `CCOP(=S)(OCC)Oc1cc(C)nc(C(C)C)n1`, the Potency entry in test [1] and in test [2] was “inactive” in each case.
Take `CCOP(=S)(OCC)SCCSCC`: the Potency result in test [1] and in test [2] was “inactive” throughout.
In the case of `ClCc1cccc(Cl)c1`, the Potency result in test [1] and in test [2] was “inactive” in each case.
Turning to `COP(=S)(NC(C)C)Oc1ccc(C)cc1[N+](=O)[O-]` (stereo not drawn), the Potency result in test [1] and in test [2] was “inactive” throughout.
Take `CCCN(CCC)C(=O)Cc1c(-c2ccc(Cl)cc2)nc2ccc(Cl)cn12`: the Potency result in test [1] and in test [2] was “inactive” in each case.
In the case of `CC(C)OC(=O)Nc1cccc(Cl)c1`, the Potency entry in test [1] and in test [2] was “inactive” in each case.
For the compound `CC(=O)[O-].CC(=O)[O-].O.O.[Zn+2]`, the Potency entry in test [1] and in test [2] was “inactive” throughout.
For the compound `CC1(C)C(=O)NC(=O)NC1=O`, the Potency result in test [1] and in test [2] was “inactive” throughout.
On to `CCOC(C(=O)OCCN(C)C)(c1ccccc1)c1ccccc1`, for which the Potency result in test [1] and in test [2] was “inactive” each time.
On to `Clc1ccc(-c2ccccc2)cc1`, for which the Potency result in test [1] and in test [2] was “inactive” each time.
Turning to `ClC(Cl)c1ccccc1`, the Potency entry in test [1] and in test [2] was “inactive” in each case.
In the case of `O=C1C=CC(=O)C=C1`, the Potency result in test [1] and in test [2] was “inactive” in each case.
As to `CC(C)(C)c1ccc(OP(=O)(Oc2ccccc2)Oc2ccccc2)cc1`, the Potency entry in test [1] and in test [2] was “inactive” throughout.
Turning to `C=C(C)C(=O)[O][Sn]([CH2]CCC)([CH2]CCC)[CH2]CCC`, the Potency in test [1] was 7.7 µM (active); in test [2], 4.86 µM (active).
Turning to `CCC[CH2][Sn]([Cl])([Cl])[Cl]`, the Potency entry in test [1] and in test [2] was “inactive” throughout.
For `Cc1ccc(N)cc1N`, the Potency result in test [1] and in test [2] was “inactive” throughout.
With `CC(C)CC(N(C)C)C1(c2ccc(Cl)cc2)CCC1` (stereo not drawn), the Potency result in test [1] and in test [2] was “inactive” throughout.
Take `COC(=O)N(C(=O)N1COC2(C(=O)OC)Cc3cc(Cl)ccc3C2=N1)c1ccc(OC(F)(F)F)cc1` (stereo not drawn): the Potency entry in test [1] and in test [2] was “inactive” throughout.
For the compound `c1ccc2c(c1)oc1ccccc12`, the Potency entry in test [1] and in test [2] was “inactive” in each case.
Take `CCCCCCn1cc[n+](C)c1`: the Potency entry in test [1] and in test [2] was “inactive” in each case.
As for `CCC(=O)C(CC(C)N(C)C)(c1ccccc1)c1ccccc1` (stereo not drawn), the Potency result in test [1] and in test [2] was “inactive” throughout.
For `C[C@@H]1C[C@@H]([C@H](O)CC2CC(=O)NC(=O)C2)C(=O)[C@@H](C)C1`, the Potency entry in test [1] and in test [2] was “inactive” each time.
As for `COc1cc(OC)nc(NC(=O)NS(=O)(=O)c2ncccc2OCC(F)(F)F)n1`, the Potency result in test [1] and in test [2] was “inactive” throughout.
As for `O=C(NC(=O)c1c(F)cccc1F)Nc1cc(Cl)c(Oc2ncc(C(F)(F)F)cc2Cl)c(Cl)c1`, the Potency result in test [1] and in test [2] was “inactive” each time.
As for `COc1cccc(C(=O)CCN[C@@H](C)[C@H](O)c2ccccc2)c1`, the Potency result in test [1] and in test [2] was “inactive” throughout.
Regarding `CC(C)N(C(=O)COc1nnc(C(F)(F)F)s1)c1ccc(F)cc1`, the Potency entry in test [1] and in test [2] was “inactive” in each case.
For `O=S(=O)(O)F`, the Potency result in test [1] and in test [2] was “inactive” each time.
On to `ClCCCCCCCl`, for which the Potency result in test [1] and in test [2] was “inactive” throughout.
In the case of `COc1ccc2c(c1OC)C(=O)O[C@@H]2[C@H]1c2cc3c(cc2CCN1C)OCO3`, the Potency result in test [1] and in test [2] was “inactive” each time.
Regarding `S=C=Nc1cccc2ccccc12`, the Potency entry in test [1] and in test [2] was “inactive” in each case.
For the compound `CNC(=O)Oc1ccc(N(C)C)c(C)c1`, the Potency entry in test [1] and in test [2] was “inactive” throughout.
Consider `C[C@H](N)[C@H](O)c1ccc(O)c(O)c1`, for which the Potency result in test [1] and in test [2] was “inactive” each time.
